Laboratory results reported in ChEMBL document CHEMBL4513216, “Probing the Open Global Health Chemical Diversity Library for Multistage-Active Starting Points for Next-Generation Antimalarials” (ACS Infect Dis, 2020).
The whole screen tested about 65,000 compounds, of which about 2,100 (3.2%) showed an effect of 50% or more. The median lay at about -52%. What follows is part of a selection rich in strong results, with near analogues and random picks from the rest.

Test system: Plasmodium falciparum
Experiment: Screen against P. falciparum Asexual Blood Stage (ABS), at 5uM
Assay type: functional, Dd2
Settings: tested at 5 uM

First: CC(C)(C)C(=O)NS(=O)(=O)c1ccc(C#N)c(C(F)(F)F)c1
Second: CCCC(=O)NS(=O)(=O)c1ccc(C#N)c(C(F)(F)F)c1
The INHIBITION of the first is lower: -87.2% for the first, -56% for the second.

Compared with `CN(C)[C@@H]1CN(C(=O)Cc2ccsc2)[C@@H]2CCCO[C@H]12`, `CO[C@H]1CN(Cc2ccc(C)o2)[C@@H]2CCCO[C@H]12` is lower in INHIBITION: 32.7% for the first, 11.8% for the second.

Going from `CCNC(=O)CCC(=O)NC(C)Cc1ccccc1Br` (stereo not given) to `COC(=O)CCC(=O)NC(C)Cc1ccccc1Br` (stereo not given), the INHIBITION rises from -67.5% to -63.4%.

Compared with `NC(=O)C1CN(C(=O)Nc2cc(Cl)cc(Cl)c2)CCO1` (stereo not given), `NC(=O)C1CN(C(=O)Cc2cccnc2)CCN(C2CCOCC2)C1` (stereo not given) is lower in INHIBITION: 84.9% for the first, -92.3% for the second.

Going from `O=C(CCc1cscn1)N1CCC(C(=O)O)(c2ccccc2)CC1` to `O=C(NCc1cc2n(n1)CCCNC2)C1(c2ccccc2)CCCCC1`, the INHIBITION rises from -11.5% to 73.7%.

First: Cc1ncc2c(c1CNC(=O)C1(C)CCCCO1)CCNC2 (stereo not given)
Second: COCC(=O)N1C[C@H]2CNC[C@@]2(C(=O)NCc2c(C)noc2C)C1
The INHIBITION of the first is lower: -63.8% for the first, -53.3% for the second.

First: O=C1N(Cc2cccnc2)C[C@H]2CN(C3CCOCC3)CCN12
Second: O=C1[C@H]2CN(C3CCOCC3)C[C@H]2CN1Cc1cccnc1
The INHIBITION of the first is lower: -55.6% for the first, -28.2% for the second.

First: CO[C@@H]1CCN(C2CCOCC2)C[C@@H]1Cc1ccccc1
Second: CO[C@H]1CCN(C2CCOCC2)C[C@@H]1Cc1ccccc1
The INHIBITION of the first is higher: 80.8% for the first, 78.7% for the second.

First: Cc1nnc(N2CC[C@@H](OCC3CC3)[C@@H](Cc3ccccc3)C2)s1
Second: c1ccc(C[C@H]2CN(C3CCOCC3)CC[C@H]2OCC2CC2)cc1
The INHIBITION of the first is higher: 84.8% for the first, 74.9% for the second.

Compared with `O=C1[C@H]2CN(C3CCOCC3)C[C@H]2CN1Cc1ccncc1`, `O=C1[C@@H]2CCN(CC3CC3)C[C@@H]2OCCN1c1cccnc1` is lower in INHIBITION: -33.5% for the first, -73.4% for the second.

First: c1cncc(CO[C@H]2CC[C@H]3[C@@H]2OCCN3C2CCOCC2)c1
Second: c1cc(CO[C@@H]2CN(Cc3ccoc3)[C@@H]3CCCO[C@@H]32)ccn1
The INHIBITION of the first is higher: -57.8% for the first, -102% for the second.

Compared with `c1ccc(CN2C[C@@H]3OCCN(CC4CCCO4)[C@@H]3C2)nc1` (stereo not given in full), `c1cnc(N2CCO[C@H]3CN(CC4CC4)C[C@H]32)nc1` is higher in INHIBITION: -0.326% for the first, 3.32% for the second.

Compared with `CCCN1CCN(C(=O)c2cnc(C)nc2)[C@H]2CS(=O)(=O)C[C@H]21`, `O=C(Cc1ccc(CO)cc1)N1CCN(CC2CC2)[C@@H]2CS(=O)(=O)C[C@@H]21` is higher in INHIBITION: -183% for the first, -55.1% for the second.

Going from `O=C(C1CCCCC1)N1CC2(CCNCC2)C1` to `O=C(NCC1CC1)C1CCC2(CCNCC2)C1` (stereo not given), the INHIBITION falls from -23.1% to -31.3%.

Going from `CC(C)CN1CC[C@@H]2[C@@H]1CCN2C(=O)N(C)C` to `CN(C)C(=O)COC[C@H]1CC[C@@H]2[C@@H](CCN2Cc2ccccn2)O1`, the INHIBITION falls from -67.2% to -79.4%.

First: Cc1cnn(CC(C)NCC(=O)NC2CCOCC2)c1 (stereo not given)
Second: CC(C)N1CCC(Cn2cc(C(N)=O)cn2)CC1
The INHIBITION of the first is higher: 14.5% for the first, -7.48% for the second.

Going from `Cc1cnn(CC2CCN(CC(O)c3ccccc3Cl)CC2)c1` (stereo not given) to `CCOc1ccc2nc(CN3CCC(CN)C3)ccc2c1` (stereo not given), the INHIBITION rises from 78% to 85.5%.

First: O=C(CC1CCCC1)NCCNCc1cccc2c1OCCO2
Second: Fc1cnc(N2CCO[C@H]3CN(CC4CCCC4)C[C@H]32)nc1
The INHIBITION of the first is higher: 71.6% for the first, 25.4% for the second.

Going from `O=C1[C@H]2CN(Cc3ccccn3)C[C@H]2CN1c1ccsc1` to `O=C1[C@H]2CN(CC3CC3)C[C@H]2CN1c1ccsc1`, the INHIBITION falls from -16.2% to -60.4%.

Going from `O=C(NCc1cccnc1)Nc1cc(C(F)(F)F)c[nH]c1=O` to `O=C(Nc1cc(C(F)(F)F)c[nH]c1=O)C1CCCN1` (stereo not given), the INHIBITION falls from 79% to -151%.

First: CC(C)CN1CCC2(CC(C(=O)NCc3cccnc3)=NO2)C1 (stereo not given)
Second: O=C(NCC(F)(F)F)C1=NOC2(CCCNC2)C1 (stereo not given)
The INHIBITION of the first is higher: -53.1% for the first, -61.4% for the second.

Compared with `CCCNC1(c2ccc(Cl)cc2)CCOCC1`, `COCCNC1(c2ccc(Cl)cc2)CCOCC1` is lower in INHIBITION: 67.7% for the first, 65.6% for the second.

First: CCOCCNC1(c2ccc(Cl)cc2)CCOCC1
Second: COC[C@]12COC[C@H]1CN(Cc1ccc3ccccc3n1)C2
The INHIBITION of the first is higher: 27.1% for the first, -29.2% for the second.

Going from `CCOC[C@H]1CC[C@H]2[C@H](CCN2Cc2c(C)noc2C)O1` to `Cc1noc(C)c1CN1C[C@H](OCC(=O)N(C)C)[C@H]2COC[C@H]21`, the INHIBITION falls from -13.8% to -85.8%.

First: CNc1cc(C)nc(N2C[C@H](C3CC3)[C@@H](N)C2)n1
Second: Cc1noc(C)c1CN1C(=O)[C@@H]2CC[C@H]1CN(Cc1nccs1)C2
The INHIBITION of the first is higher: 88.3% for the first, -122% for the second.

Going from `CCc1[nH]c(C2(N)CCCC2)nc(=O)c1C` to `COCCN1CCC12CCN(C(=O)c1ccc(C)nc1)C2` (stereo not given), the INHIBITION falls from -32.3% to -172%.

First: COCCN(Cc1ccccc1Cl)c1nc(CCN)nc2ccccc12
Second: COc1cccc([C@@H]2CCN(Cc3ccc4ccccc4n3)C[C@H]2O)c1
The INHIBITION of the first is higher: 89.5% for the first, -17.2% for the second.

Going from `CCCNCc1ccc(-c2cc(N)nc3[nH]ccc23)cc1` to `Cc1ccc(CNCc2cccc3cn[nH]c23)c(OC2CCOC2)c1` (stereo not given), the INHIBITION rises from 72.3% to 78.7%.

Compared with `CN(C)c1nccc(N(C)C2CCN(CC3CCOC3)CC2)n1` (stereo not given), `CO[C@@H]1CCN(S(=O)(=O)c2cccnc2)[C@@H]2CN(CC3CC3)C[C@@H]21` is lower in INHIBITION: -4.08% for the first, -23.6% for the second.

Compared with `Cc1ccc(CNCc2cccc3cccnc23)c(OC2CCOC2)c1` (stereo not given), `Cc1nc(CN2C[C@@H]3OCCN(c4ncc(F)cn4)[C@@H]3C2)cs1` is lower in INHIBITION: 85.4% for the first, 52% for the second.

First: Cc1nc(COC[C@@H]2CC[C@H]3NCC[C@H]3O2)cs1
Second: CC(C)CCN1C[C@@H]2OCCN(c3ncc(F)cn3)[C@@H]2C1
The INHIBITION of the first is lower: -46.5% for the first, -2.26% for the second.

First: Cc1cnc(N2CCC[C@@H]3CN(CC(=O)N(C)C)C[C@@H]32)nc1
Second: O=c1cc(CN2CC[C@@H]3CC[C@H](C2)N3)c2cccc3c2n1CCC3
The INHIBITION of the first is higher: -22.5% for the first, -41.1% for the second.

In the case of `COc1cc(C2SCC(=O)Nc3[nH]ncc32)cc(OC)c1OC` (stereo not given), the INHIBITION is reported as -200%.
